Of roughly 8,800 targets only a part is listed; those with a hit were picked by preference. About 0.5% of all pairs of compound and target were hits.
Assays:
Test in all cases: log2 fold change, soluble protein after heating vs DMSO (PISA); higher = thermal stabilisation; K562 lysate, 10 uM; active = over 0.2 and 3.5 SD of the protein, either way, in both replicates (recomputed)
[1] = compound: NCC(=O)Nc1ccc(-n2nc(C(F)(F)F)cc2-c2ccc3c(ccc4ccccc43)c2)cc1
How it was run: (§1)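 The values are log-two fold changes in thermal stability compared with solvent controls and come from duplicates. They were obtained by TMTpro 16plex LC-MS/MS, with channel sums equalised, on the supernatant after 21,000xg for 90 min. That supernatant came from crude K562 extract at 1 mg/mL protein treated with 10 μM compound for 30 min, heated for 3 min across 48°C-58°C, pooled and brought to 0.5% NP-40 at 4°C.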

[2] = compound: O=C(CCCCCCC(=O)Nc1ccccc1)NO [vorinostat]
How it was run: as §1

[3] = compound: O=C(O)c1ccc2c(c1)nc(Nc1cccc(Cl)c1)c1ccncc12 [silmitasertib]
How it was run: as §1

[4] = compound: O=C1NC(=O)C(c2cnc3ccccn23)=C1c1cn2c3c(cc(F)cc13)CN(C(=O)N1CCCCC1)CC2
How it was run: as §1

[5] = compound: c1cn2cc(-c3ccc4cn[nH]c4c3)nc(Nc3ccc(N4CCOCC4)cc3)c2n1 [entospletinib]
How it was run: as §1

Measured: log2 fold change

CAPN15 (UniProt O75808)
UniProt O75808, sequence (O75808 whole entry, looked up): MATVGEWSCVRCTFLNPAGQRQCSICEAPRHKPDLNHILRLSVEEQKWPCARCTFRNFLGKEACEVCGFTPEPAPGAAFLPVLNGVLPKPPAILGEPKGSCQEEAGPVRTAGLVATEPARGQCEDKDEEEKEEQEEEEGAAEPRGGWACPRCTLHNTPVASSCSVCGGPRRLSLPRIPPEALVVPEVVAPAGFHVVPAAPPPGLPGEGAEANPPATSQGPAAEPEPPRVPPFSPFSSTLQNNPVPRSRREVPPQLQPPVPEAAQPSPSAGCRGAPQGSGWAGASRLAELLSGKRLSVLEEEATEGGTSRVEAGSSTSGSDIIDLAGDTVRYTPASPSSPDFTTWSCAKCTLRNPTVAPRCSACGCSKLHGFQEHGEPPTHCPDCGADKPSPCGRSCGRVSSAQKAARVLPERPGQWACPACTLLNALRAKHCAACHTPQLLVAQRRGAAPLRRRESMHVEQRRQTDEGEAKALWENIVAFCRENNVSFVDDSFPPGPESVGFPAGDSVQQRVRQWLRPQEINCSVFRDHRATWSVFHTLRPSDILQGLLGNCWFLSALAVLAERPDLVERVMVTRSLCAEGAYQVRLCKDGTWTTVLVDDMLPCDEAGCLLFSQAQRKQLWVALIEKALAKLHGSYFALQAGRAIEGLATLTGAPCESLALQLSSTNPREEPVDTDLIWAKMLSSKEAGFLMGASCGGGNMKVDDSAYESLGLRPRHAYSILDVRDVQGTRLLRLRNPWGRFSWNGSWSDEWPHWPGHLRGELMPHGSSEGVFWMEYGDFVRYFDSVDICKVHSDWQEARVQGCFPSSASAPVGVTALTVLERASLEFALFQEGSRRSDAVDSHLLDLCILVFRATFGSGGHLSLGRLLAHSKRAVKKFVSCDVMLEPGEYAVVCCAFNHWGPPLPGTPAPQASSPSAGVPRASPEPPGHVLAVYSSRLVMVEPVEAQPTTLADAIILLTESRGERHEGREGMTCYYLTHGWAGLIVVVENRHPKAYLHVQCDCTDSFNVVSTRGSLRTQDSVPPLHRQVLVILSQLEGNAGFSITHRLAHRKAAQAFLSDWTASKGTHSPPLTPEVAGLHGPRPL
active: [2] -0.504
inactive: [1] 0.028 | [3] -0.016 | [4] -0.081 | [5] -0.043

BTAF1 (UniProt O14981)
active: [2] -0.45
inactive: [1] 0.01 | [3] 0.003 | [4] -0.008 | [5] -0.031

CHD4 isoform 2 (UniProt Q14839)
active: [2] -0.284
inactive: [1] 0.023 | [3] -0.006 | [4] 0.015 | [5] -0.01

CDK8 (UniProt P49336)
UniProt P49336, sequence (P49336 whole entry, looked up): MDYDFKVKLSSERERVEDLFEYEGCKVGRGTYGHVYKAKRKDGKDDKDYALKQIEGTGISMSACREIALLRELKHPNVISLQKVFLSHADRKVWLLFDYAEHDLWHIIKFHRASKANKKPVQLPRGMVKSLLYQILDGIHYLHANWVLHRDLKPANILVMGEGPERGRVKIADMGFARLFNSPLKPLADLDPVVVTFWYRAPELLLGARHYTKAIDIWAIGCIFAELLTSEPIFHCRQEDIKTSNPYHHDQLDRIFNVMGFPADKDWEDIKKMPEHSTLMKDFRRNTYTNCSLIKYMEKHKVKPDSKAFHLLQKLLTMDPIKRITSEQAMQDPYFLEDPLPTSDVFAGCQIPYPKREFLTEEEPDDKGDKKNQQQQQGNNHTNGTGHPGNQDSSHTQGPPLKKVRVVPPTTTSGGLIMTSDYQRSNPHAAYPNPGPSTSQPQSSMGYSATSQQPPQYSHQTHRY
inactive: [1] -0.008 | [2] -0.057 | [3] 0.226 | [4] -0.053

BUD23 isoform 3 (UniProt O43709)
UniProt O43709, sequence (O43709 whole entry, looked up): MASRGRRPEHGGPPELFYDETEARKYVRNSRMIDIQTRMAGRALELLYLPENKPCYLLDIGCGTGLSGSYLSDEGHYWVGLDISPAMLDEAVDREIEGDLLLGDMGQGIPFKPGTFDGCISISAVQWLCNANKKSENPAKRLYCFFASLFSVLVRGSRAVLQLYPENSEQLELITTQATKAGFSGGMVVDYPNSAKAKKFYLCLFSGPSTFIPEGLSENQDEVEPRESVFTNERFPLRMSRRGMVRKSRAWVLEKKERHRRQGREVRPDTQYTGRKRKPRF
inactive: [1] 0.007 | [2] 0.014 | [3] -0.07 | [4] -0.021 | [5] 0.055

C15orf41 (UniProt Q9Y2V0)
inactive: [1] -0.124 | [3] -0.011 | [4] -0.012 | [5] 0.04
active: [2] -0.362

AUH (UniProt Q13825)
UniProt Q13825, sequence (Q13825 whole entry, looked up): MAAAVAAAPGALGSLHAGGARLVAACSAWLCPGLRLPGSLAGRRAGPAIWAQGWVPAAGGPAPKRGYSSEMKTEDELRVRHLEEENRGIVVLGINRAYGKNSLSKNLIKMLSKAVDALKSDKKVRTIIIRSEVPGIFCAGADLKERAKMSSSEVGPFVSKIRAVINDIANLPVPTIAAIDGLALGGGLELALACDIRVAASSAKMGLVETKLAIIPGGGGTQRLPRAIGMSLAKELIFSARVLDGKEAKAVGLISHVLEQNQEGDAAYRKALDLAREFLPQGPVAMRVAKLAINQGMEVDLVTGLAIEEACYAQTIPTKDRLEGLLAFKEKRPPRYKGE
inactive: [1] 0.1 | [2] -0.068 | [3] 0.017 | [4] -0.063 | [5] -0.11

CDK17 isoform 2 (UniProt Q00537)
UniProt Q00537, sequence (Q00537 whole entry, looked up): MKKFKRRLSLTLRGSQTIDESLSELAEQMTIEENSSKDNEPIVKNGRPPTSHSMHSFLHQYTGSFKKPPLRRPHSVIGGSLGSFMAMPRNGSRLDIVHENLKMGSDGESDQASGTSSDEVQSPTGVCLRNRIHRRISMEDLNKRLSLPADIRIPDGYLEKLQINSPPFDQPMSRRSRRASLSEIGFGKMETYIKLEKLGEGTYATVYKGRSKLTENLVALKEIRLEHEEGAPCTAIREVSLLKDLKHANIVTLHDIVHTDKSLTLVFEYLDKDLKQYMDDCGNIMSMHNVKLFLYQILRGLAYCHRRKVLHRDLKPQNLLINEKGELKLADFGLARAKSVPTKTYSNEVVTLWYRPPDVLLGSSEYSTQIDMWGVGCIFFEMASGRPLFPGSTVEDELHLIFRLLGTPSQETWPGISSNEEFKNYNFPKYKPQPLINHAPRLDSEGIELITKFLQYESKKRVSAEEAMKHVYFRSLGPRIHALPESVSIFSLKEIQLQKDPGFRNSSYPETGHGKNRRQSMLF
active: [3] 0.565
inactive: [1] 0.01 | [2] 0.174 | [4] 0.103 | [5] -0.162

CBX5 (UniProt P45973)
UniProt P45973, sequence (P45973 whole entry, looked up): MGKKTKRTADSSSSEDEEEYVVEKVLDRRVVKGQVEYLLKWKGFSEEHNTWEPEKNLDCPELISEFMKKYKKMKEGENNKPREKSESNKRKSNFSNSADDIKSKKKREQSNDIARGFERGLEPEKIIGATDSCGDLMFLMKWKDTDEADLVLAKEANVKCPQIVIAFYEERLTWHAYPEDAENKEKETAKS
inactive: [1] 0.033 | [2] -0.062 | [3] -0.005 | [4] -0.048 | [5] 0.014

CCDC22 (UniProt O60826)
inactive: [1] 0.056 | [3] 0.022 | [4] 0.014 | [5] -0.021
active: [2] -0.222

ATG10 (UniProt Q9H0Y0)
active: [2] -0.242
inactive: [1] -0.032 | [3] 0.049 | [4] -0.023 | [5] 0.034

CALB2 (UniProt P22676)
inactive: [1] 0.067 | [2] 0.156 | [3] 0.017 | [4] 0.063 | [5] 0.019

CDC7 (UniProt O00311)
UniProt O00311, sequence (O00311 whole entry, looked up): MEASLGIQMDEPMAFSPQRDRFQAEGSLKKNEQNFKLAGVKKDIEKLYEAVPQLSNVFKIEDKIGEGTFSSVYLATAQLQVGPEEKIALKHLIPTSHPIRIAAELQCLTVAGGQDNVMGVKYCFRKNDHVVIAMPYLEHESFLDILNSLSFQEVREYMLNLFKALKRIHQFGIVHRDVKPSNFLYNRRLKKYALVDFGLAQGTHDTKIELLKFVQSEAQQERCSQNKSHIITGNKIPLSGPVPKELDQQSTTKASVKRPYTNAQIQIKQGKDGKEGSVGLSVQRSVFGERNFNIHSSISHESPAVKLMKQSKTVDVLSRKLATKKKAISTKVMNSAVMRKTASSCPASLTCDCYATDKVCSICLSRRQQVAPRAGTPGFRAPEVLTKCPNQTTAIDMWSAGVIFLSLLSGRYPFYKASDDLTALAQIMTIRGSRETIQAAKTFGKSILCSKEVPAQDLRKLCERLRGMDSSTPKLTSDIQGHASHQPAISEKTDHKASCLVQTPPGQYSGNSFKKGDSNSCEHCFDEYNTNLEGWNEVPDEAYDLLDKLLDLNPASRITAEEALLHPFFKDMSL
inactive: [1] 0.086 | [2] -0.152 | [3] -0.077 | [4] -0.01 | [5] 0.007

CDKN1B (UniProt P46527)
UniProt P46527, sequence (P46527 whole entry, looked up): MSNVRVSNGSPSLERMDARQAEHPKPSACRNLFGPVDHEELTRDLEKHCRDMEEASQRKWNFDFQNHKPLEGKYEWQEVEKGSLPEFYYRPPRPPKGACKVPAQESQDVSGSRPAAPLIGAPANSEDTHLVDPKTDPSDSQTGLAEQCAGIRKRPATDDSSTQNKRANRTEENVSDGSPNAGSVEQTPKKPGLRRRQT
inactive: [1] 0.062 | [2] -0.011 | [3] 0.048 | [4] -0.067 | [5] -0.028

ATG13 isoform 2 (UniProt O75143)
inactive: [1] 0.01 | [2] 0.051 | [3] -0.01 | [4] 0.024 | [5] -0.008

CARD9 (UniProt Q9H257)
inactive: [1] 0.008 | [3] 0.011 | [4] 0.014 | [5] -0.038
active: [2] -0.217

CANX (UniProt D6RHJ3)
inactive: [1] 0.012

AURKA (UniProt O14965)
UniProt O14965, sequence (O14965 whole entry, looked up): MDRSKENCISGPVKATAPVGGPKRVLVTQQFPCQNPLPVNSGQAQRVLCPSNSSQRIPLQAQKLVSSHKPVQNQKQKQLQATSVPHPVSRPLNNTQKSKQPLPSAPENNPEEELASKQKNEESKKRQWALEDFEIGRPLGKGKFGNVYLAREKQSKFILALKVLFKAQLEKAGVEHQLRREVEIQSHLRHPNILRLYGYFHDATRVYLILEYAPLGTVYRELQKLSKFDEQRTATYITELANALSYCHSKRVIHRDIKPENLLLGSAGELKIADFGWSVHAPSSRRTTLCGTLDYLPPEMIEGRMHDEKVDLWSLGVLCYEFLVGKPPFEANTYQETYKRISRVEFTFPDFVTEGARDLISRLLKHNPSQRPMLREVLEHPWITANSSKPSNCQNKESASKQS
inactive: [1] -0.008 | [2] -0.236 | [3] 0.135 | [4] 0.1 | [5] 0.167

ATXN2 (UniProt F8WB05)
inactive: [1] 0.013 | [2] 0.011 | [3] 0.271 | [4] 0.115 | [5] -0.016

ATM (UniProt Q13315)
inactive: [1] 0.058 | [2] -0.093 | [3] 0.118 | [4] -0.033 | [5] 0.036

CDC40 (UniProt O60508)
UniProt O60508, sequence (O60508 whole entry, looked up): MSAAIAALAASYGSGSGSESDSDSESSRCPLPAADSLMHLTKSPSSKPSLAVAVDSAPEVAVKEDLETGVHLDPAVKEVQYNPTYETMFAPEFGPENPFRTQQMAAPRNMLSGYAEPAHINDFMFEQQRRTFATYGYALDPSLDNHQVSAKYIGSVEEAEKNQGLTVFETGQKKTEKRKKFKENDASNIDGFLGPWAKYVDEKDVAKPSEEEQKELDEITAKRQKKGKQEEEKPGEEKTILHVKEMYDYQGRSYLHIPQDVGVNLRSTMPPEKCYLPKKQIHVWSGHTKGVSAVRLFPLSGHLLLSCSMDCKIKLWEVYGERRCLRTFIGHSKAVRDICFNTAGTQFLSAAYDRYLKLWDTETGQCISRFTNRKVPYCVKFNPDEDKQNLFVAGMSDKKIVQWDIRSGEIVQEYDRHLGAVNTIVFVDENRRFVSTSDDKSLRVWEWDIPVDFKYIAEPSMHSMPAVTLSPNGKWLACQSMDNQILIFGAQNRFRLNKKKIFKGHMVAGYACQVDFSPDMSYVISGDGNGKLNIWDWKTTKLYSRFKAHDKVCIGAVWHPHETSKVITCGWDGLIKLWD
inactive: [1] 0.029 | [2] 0.08 | [3] 0.015 | [4] 0.005 | [5] 0.014

BOLA2 (UniProt Q9H3K6)
UniProt Q9H3K6, sequence (Q9H3K6 whole entry, looked up): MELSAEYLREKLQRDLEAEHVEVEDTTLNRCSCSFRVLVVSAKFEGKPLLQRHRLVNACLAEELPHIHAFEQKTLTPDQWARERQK
inactive: [1] -0.085 | [2] 0.1 | [3] 0.039 | [4] -0.039 | [5] -0.015

ATF7IP2 (UniProt Q5U623)
inactive: [1] 0.066 | [2] 0.027 | [3] 0.002 | [4] -0.048

CHAC2 (UniProt Q8WUX2)
UniProt Q8WUX2, sequence (Q8WUX2 whole entry, looked up): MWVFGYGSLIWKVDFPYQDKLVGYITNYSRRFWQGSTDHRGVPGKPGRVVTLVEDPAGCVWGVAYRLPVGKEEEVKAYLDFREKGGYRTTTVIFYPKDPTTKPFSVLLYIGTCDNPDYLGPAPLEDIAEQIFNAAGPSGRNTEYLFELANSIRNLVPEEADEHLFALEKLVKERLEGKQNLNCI
inactive: [1] -0.158 | [2] 0.066 | [3] -0.02 | [4] -0.012 | [5] -0.052

CD63 (UniProt P08962)
inactive: [1] -0.1 | [2] 0.123 | [3] -0.039 | [4] -0.173 | [5] 0.077
